The source of these data is PubChem BioAssay (NCI).

The panel holds about 83,000 compounds, 20% with a hit somewhere; the sample as a whole holds those more often.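 Single-dose data. Exposure time 48 hours. Values below 10 considered active.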 Values without a mark were called inactive. Calls of active or inactive are those of the source.

Some test systems named below: T-47D breast; BT-549 breast; MDA-MB-435 melanoma; SW-620 colon; MCF7 breast; HCT-116 colon; HCC-2998 colon; KM12 colon.
Common to all, as to assay: NCI-60 one-dose screen, 48 h (100 = growth as untreated, 0 = no growth, -100 = all killed)
What all share (conditions): 10 µM unless noted

In the case of `COc1ccc(-c2nc3c(N)c(CO)c(C)nc3o2)cc1`, the growth with T-47D breast was 90.9%; in the assay on BT-549 breast, 118%; in the assay on MDA-MB-435 melanoma it was 103%; in the assay on SW-620 colon it was 118%; in the assay on MCF7 breast, 86.1%; with HCT-116 colon, 103%. Further, the growth with HCC-2998 colon is 87%; in the assay with KM12 colon, 96.5%.
As to `CC1OC(O[C@H]2/C=C/C=C/C=C/C=C/C=C/C=C/C=C/[C@H](C)[C@@H](O)[C@@H](C)[C@H](C)OC(=O)CC(O)CC(O)CCC(O)C(O)CC(O)C[C@]3(O)C[C@H](O)C(C(=O)O)C(C2)O3)C(O)[C@H](N)C1O` (stereo not given in full), the growth in the assay on T-47D breast is 54.3%; with BT-549 breast, 36.6%; with MDA-MB-435 melanoma it was -69.5% (active); with SW-620 colon, -24.9% (active); with MCF7 breast, 28.8%; in the assay on HCT-116 colon, -38.1% (active). Also, the growth in the assay with HCC-2998 colon was 53.5%; with KM12 colon it was 41.6%.
Regarding `CC1(C)CC(=O)C2=C(C1)N(c1ccc(OC(F)(F)F)cc1)C(N)=C(C#N)C2c1ccc(Cl)cc1` (stereo not given), the growth was 79.1% in the assay with T-47D breast; 109% in the assay on BT-549 breast; 93.1% in the assay on MDA-MB-435 melanoma; 101% in the assay with SW-620 colon; 86% in the assay with MCF7 breast; 68.4% in the assay on HCT-116 colon. The growth in the assay with HCC-2998 colon is 94.7%; in the assay on KM12 colon, 86.9%.
Consider `CNS(=O)(=O)c1n[nH]nc1-c1cc(C(C)(C)C)c(O)c(C(C)(C)C)c1`, for which the growth in the assay on T-47D breast is 78.9%; in the assay on BT-549 breast, 101%; in the assay with MDA-MB-435 melanoma, 106%; in the assay on SW-620 colon it was 109%; with MCF7 breast, 93.8%; in the assay with HCT-116 colon, 94.6%. In addition, the growth with HCC-2998 colon and in the assay on KM12 colon was 105% in each case.
With `Cc1nc2c(c(N3CCCc4ccccc43)n1)CCC2`, the growth was 45.3% in the assay on T-47D breast; -12.1% (active) with BT-549 breast; 1.15% (active) in the assay with MDA-MB-435 melanoma; 22.5% with SW-620 colon; 14.6% in the assay with MCF7 breast; -17% (active) in the assay with HCT-116 colon. For the same compound, the figures for the growth in the assay on HCC-2998 colon and with KM12 colon were 18.3% and 0.58% (active), respectively.
Regarding `CCN(CC)Cc1cccc(C(=O)OC)c1`, the growth is 88.3% in the assay with T-47D breast; 93.1% in the assay on BT-549 breast; 101% in the assay with MDA-MB-435 melanoma; 101% in the assay on SW-620 colon; 90.9% in the assay with MCF7 breast; 89.9% in the assay with HCT-116 colon. Besides, the growth in the assay with HCC-2998 colon and in the assay on KM12 colon was 102% in each case.
On to `Cn1ccc2c(c1=O)C(=O)c1nccc3c1c-2nc1ccccc13`, for which the growth with T-47D breast was 84.9%; in the assay with BT-549 breast, 87.4%; in the assay on MDA-MB-435 melanoma, 76.4%; in the assay on SW-620 colon, -76.3% (active); in the assay with MCF7 breast, -59.1% (active); with HCT-116 colon, -94.3% (active). The growth was -96.2% (active) in the assay with HCC-2998 colon and -88.1% (active) in the assay on KM12 colon.
Turning to `COc1cccc(-c2nn(-c3ccccc3)cc2-c2ccnc(NCCCNC(=O)c3ccccc3)c2)c1`, the growth with T-47D breast was 4.22% (active); in the assay on BT-549 breast, 14%; with MDA-MB-435 melanoma, 5.43% (active); in the assay with SW-620 colon, 39.7%; in the assay on MCF7 breast it was 33.4%; with HCT-116 colon it was 36%. Moreover, the growth was 52.3% with HCC-2998 colon and 33.6% with KM12 colon.
Consider `Nc1cc2c3c(cccc3c1)C(=O)N(CCN1CCCC1)C2=O`, for which the growth was 18% in the assay on T-47D breast; 74.7% with BT-549 breast; 48.7% with MDA-MB-435 melanoma; 20.3% with SW-620 colon; 6.93% (active) in the assay with MCF7 breast; 17.4% in the assay on HCT-116 colon. Besides, the growth in the assay with HCC-2998 colon is 44.1%; in the assay with KM12 colon, 34.7%.
On to `CCOC(CN=Cc1cc(C)c2[nH]c3ccccc3c2c1C)OCC`, for which the growth in the assay on T-47D breast was 94.4%; in the assay with BT-549 breast it was 83.2%; in the assay on MDA-MB-435 melanoma it was 97.8%; in the assay with SW-620 colon it was 99.1%; with MCF7 breast, 88.9%; with HCT-116 colon, 94.4%. The growth in the assay with HCC-2998 colon is 113%; with KM12 colon, 106%.
As for `COc1ccc(OC)c(-c2c(C#N)c(-c3ccc(Cl)cc3)nc3c2c(-c2ccccc2)nn3-c2ccccc2)c1`, the growth in the assay with T-47D breast is 90.3%; with BT-549 breast, 101%; in the assay with MDA-MB-435 melanoma it was 103%; in the assay on SW-620 colon, 98.6%; in the assay with MCF7 breast it was 90.7%; in the assay with HCT-116 colon, 93.8%. Also, the growth with HCC-2998 colon is 108%; with KM12 colon it was 99.2%.
In the case of `COc1ccc2nc(NNC(=O)c3cnccn3)c3cccn3c2c1`, the growth was 0.223% (active) with T-47D breast; 12.7% in the assay with BT-549 breast; 13.5% with MDA-MB-435 melanoma; 0.919% (active) with SW-620 colon; -31.6% (active) with MCF7 breast; -26.5% (active) in the assay with HCT-116 colon. The figures for the growth with HCC-2998 colon and in the assay with KM12 colon were 37.4% and 4.7% (active), respectively.
In the case of `COc1cccc(-c2nc3sccn3c2-c2ccnc(NCCNS(=O)(=O)c3cccc(F)c3)c2)c1`, the growth with T-47D breast is -2.17% (active); in the assay on BT-549 breast it was -6.02% (active); in the assay on MDA-MB-435 melanoma it was 43.8%; with SW-620 colon it was 51.9%; in the assay with MCF7 breast, 37.7%; in the assay on HCT-116 colon, 24.5%. In addition, the growth in the assay on HCC-2998 colon was 52%; with KM12 colon it was 27.3%.
In the case of `COc1cc(-c2nn(-c3ccccc3)cc2-c2ccnc(NCCNS(=O)(=O)c3ccc(Cl)cc3)n2)ccc1Cl`, the growth was 4.68% (active) in the assay with T-47D breast; 16.6% in the assay with BT-549 breast; 28.2% in the assay on MDA-MB-435 melanoma; 51.1% in the assay on SW-620 colon; 18% in the assay with MCF7 breast; 14.3% in the assay on HCT-116 colon. Further, the growth in the assay with HCC-2998 colon is 34.1%; in the assay with KM12 colon, 20.8%.
Turning to `Cn1c(-c2c(N)n(Cc3ccc(C(F)(F)F)cc3)c3nc(C#N)c(C#N)nc23)nc2ccccc21`, the growth in the assay on T-47D breast was 4.18% (active); in the assay with BT-549 breast, 7.95% (active); in the assay on MDA-MB-435 melanoma, 14.9%; in the assay with SW-620 colon it was 6.57% (active); in the assay with MCF7 breast, 8.74% (active); with HCT-116 colon it was -29% (active). The growth is 14.7% in the assay with HCC-2998 colon and 5.33% (active) in the assay on KM12 colon.
